# Compound activity: PubChem, National Center for Advancing Translational Sciences (NCATS)
# This is a sample that favours compounds with a hit; in the whole collection about 19% have one here.
# IL-1B inflam inh: qHTS for Inhibitors of Inflammasome Signaling: IL-1-beta AlphaLISA Primary Screen; THP-1 LPS/ATP IL-1B secretion, AlphaLISA, 16 h; stronger effect = lower value; activity change, % at 57.5 µM; 360,000 tested, 4.7% active; AID 743279, 2014; in the data active means activity change below about -50%; inconclusive means mostly about -30% to -49%; further: on the % scale 0 is the no-effect control and ±100 the full control effect
#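 Secreted IL-1B measured by AlphaLISA bead assay after 16 h compound exposure of THP-1 cells; compounds (final up to 57.5 uM) added 1 h before LPS (250 ng/mL) and ATP (1.25 mM) stimulation; lower signal means less secretion.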
# MCF10A rereplic: A quantitative high throughput screen for small molecules that induce DNA re-replication in MCF 10a normal breast cells | Potency, µM (doses to about 46.1 µM), for inactives: at the highest dose activity, positive = re-replication, most hits filed as activators | MCF 10A DNA re-replication, Hoechst nuclear intensity, 48 h | 350,000 tested, 2.9% active; further: potency means the concentration at half of the fitted maximal effect; % of control where 0% means no effect; nearly all actives have a fitted effect of over 50% in size
# TDP1 cell CPT: qHTS for Inhibitors of human tyrosyl-DNA phosphodiesterase 1 (TDP1): qHTS in cells in presence of CPT. chicken DT40 Tdp1-/-;hTDP1 cells + 20 nM CPT, ATP luminescence, 48 h. Potency, µM (titrated, usually from 46.2 µM), for the others: top-dose activity change, negative = growth inhibition, hits mostly inhibitors. 420,000 tested, 12% active; further: potency means the concentration at half of the fitted maximal effect; on the % scale 0 is the no-effect control and ±100 the full control effect; nearly all actives have a fitted effect of over 55% in size
#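 Chicken DT40 Tdp1-/- cells stably complemented with human TDP1 were seeded at 400 cells/well in medium containing 20 nM camptothecin, exposed to pin-transferred compounds, and grown at 37 °C for at least 48 hr. Viability was read as ATP luminescence.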
# TDP1 cell noCPT: qHTS for Inhibitors of human tyrosyl-DNA phosphodiesterase 1 (TDP1): qHTS in cells in absence of CPT; DT40 Tdp1-/- hTDP1 cells, no CPT, ATP luminescence, 48 h; Potency, µM (titrated, usually from 46.2 µM), without a hit: at the top dose activity change, negative = growth inhibition, usual class: inhibitors; 420,000 tested, 15% active; AID 686978, 2013; further: potency means the concentration at half of the fitted maximal effect; on the % scale 0 is the no-effect control and ±100 the full control effect; nearly all actives have a fitted effect of over 55% in size
#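 Luminescent ATP content (CellTiter-Glo) served as the growth readout. Knockout chicken DT40 cells expressing human TDP1 were exposed to compounds without camptothecin for a minimum 48 hr at 37 °C.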
# Chronic BCR inh: qHTS Assay to Find Inhibitors of Chronic Active B-Cell Receptor Signaling; ABC-DLBCL IkBa-CBG/CBR reporter, luminescence ratio, 4 h; 340,000 tested, 0.05% active; Potency, µM (highest dose often 46.1 µM), for inactives: at the highest dose activity change, negative = inhibition, most hits filed as inhibitors; active means well fitted inhibition curve with a large enough effect in the signal ratio, with a control signal flat, not every such curve was filed as active; inconclusive means small, poorly fitted or top-dose-only effect, or effect the other way, or a change in a side signal; the % refers to the signal ratio;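 further: potency means the concentration at half of the fitted maximal effect; plate controls were basal doxycycline-induced cells for no effect and cells given 10 µM MG132 for full effect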
#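 Concentration-response series (up to 46 uM) were applied to TMD8 dual-reporter cells for 4 h at 37C with doxycycline. Green/red ratio, after filter-overlap correction, defined %Activity; red signal alone was normalised to basal cells and zero luminescence.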
# SW480 rerep: A quantitative high throughput screen for small molecules that induce DNA re-replication in SW480 colon adenocarcinoma cells. SW480 DNA re-replication, Hoechst DNA content imaging, 48 h. Potency, µM (titrated, usually from 46.1 µM), for inactives: top-dose re-replication activation, usual class: activators. 340,000 tested, 1.8% active. AID 624297, 2012; further: potency means the concentration at half of the fitted maximal effect; % of control where 0% means no effect; nearly all actives have a fitted effect of over 55% in size
#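 Per well, 250 cells were exposed to pinned compound for 48 hr. Nuclear DNA was visualised with Hoechst (40 min, 37 C) and total object intensity recorded by fluorescence scanning.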
# * hit, by the source's call; ? = inconclusive; · = not tested or not shown; [ ] = another dose, or the depositor's remark. Unless noted, the call rests on the fitted dose curve; in most records, active means well fitted curve in the direction sought with a large enough effect; inconclusive means small, poorly fitted or top-dose-only effect, or another doubt; inactive means no such curve, though single readings can be large; an effect the other way counts as inactive or inconclusive.
SMILES,IL-1B inflam inh,MCF10A rereplic,TDP1 cell CPT,TDP1 cell noCPT,Chronic BCR inh,SW480 rerep
O=C(C(Br)=Cc1ccccc1)c1ccccc1,-110*,16µM*,0.73µM*,1.3µM*,·,2.9µM*
Cc1ccc(Sc2ccc(N3CCCC(C(=O)Nc4ccc(F)cc4F)C3)nn2)cc1 (centres undefined),·,·,15µM*,18µM*,·,·
Cc1ccc(N2C(S)=C(C#N)C(=O)NC2c2cccs2)cc1 (centres undefined),-10,?,15µM*,13µM*,-18%,27%
COc1ccc(C)cc1NC(=O)COC(=O)Cc1c[nH]c2ccccc12,32,·,-6%,-19%,·,·
COc1cc(C2c3c(oc4ccc(F)cc4c3=O)C(=O)N2c2nc(C)c(C)s2)cc(OC)c1OC (centres undefined),·,·,7%,-1%,·,·
O=C(C[n+]1cccc2ccccc21)c1ccc(Br)cc1,-14,23%,?,?,2%,?
Cc1ccc(Sc2ccc(CN3CCCCC3)cc2[N+](=O)[O-])cc1,0,29%,18µM*,?,?,9%
CCCCC(=O)O[C@@]1(C(=O)CO)C(C)CC2C3CCC4=CC(=O)C=C[C@@]4(C)[C@]3(F)C(O)C[C@]21C (some centres undefined),·,·,-24%,-20%,·,·
Cc1ccc(-c2nc3ccccn3c2C=O)cc1,9,-7%,?,?,-14%,-5%
O=C(CN1CCOCC1)Nc1ccc(NC(=O)c2ccccc2F)cc1,21,-1%,-11%,-17%,-7%,-8%
O=C(/C=C/c1ccccc1F)c1cccc([N+](=O)[O-])c1,-9,21µM*,?,21µM*,-9%,86%
C=CCc1ccccc1OCC(O)CNC(C)C (centres undefined),-70*,-2%,-15%,-9%,?,16%
O=C(NCc1cccnc1)c1ccc(COc2ccc(Cl)cc2Cl)o1,44,-2%,?,?,4%,-5%
CC(C)[C@@H]1O[C@H](CCc2ccccc2)CC2=C1C(=O)OC(C)(C)O2,33,·,15µM*,15µM*,·,·
Cc1cccc(NC(=O)CNC(=O)COc2ccc(-c3ccc(C#N)cc3)cc2)c1C,5,0%,-22%,13µM*,?,8%
COc1ccc(Cl)cc1C(=O)NCC(c1ccco1)N1CCCC1 (centres undefined),14,9%,-26%,0%,-4%,-4%
O=C(NC(=S)NN1CCCCC1c1cccnc1)c1ccc(Br)cc1 (centres undefined),-55*,9%,-17%,-22%,-4%,0%
Cc1ccc(S(=O)(=O)CCC(=O)c2cccc([N+](=O)[O-])c2)cc1,-98*,3.7µM*,2.1µM*,2.6µM*,?,2%
CCOc1ccccc1-n1c(SCC(=O)N2CCCc3ccccc32)nnc1-c1cccnc1,-12,?,?,?,13%,-73%
COC(=O)c1c(C)sc(-c2c(-c3ccc4c(c3)OCCO4)[nH]c3c2c(=O)[nH]c(=O)n3C)c1O,·,·,?,21µM*,·,·
COc1ccc(CNc2nc3nc(C)c(Cl)c(C)n3n2)cc1OC,20,7%,-16%,-12%,·,-2%
